# Test results: PubChem BioAssay (NCI)
# This is part of a sample that, as a whole, favours compounds with a hit. Of some 83,000 tested, about 20% had one in any assay.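 Cells were grown in 96-well plates and exposed to the test compound at a single concentration for 48 hours; results are reported as percent growth, with values below 10 considered active.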 A number with no mark means an inactive call. Calls of active or inactive are those of the source.
# How the values were obtained:
# Experiment in all cases: NCI-60 one-dose screen, 48 h (100 = growth as untreated, 0 = no growth, -100 = all killed)
# Conditions in all cases: 10 µM unless noted
# NCI-H23 lung = tested on: NCI-H23 lung
# NCI-H226 lung = tested on: NCI-H226 lung
# NCI-H322M lung = tested on: NCI-H322M lung
# HOP-62 NSCLC = tested on: HOP-62 NSCLC
# NCI-H460 lung = tested on: NCI-H460 lung
# HOP-92 NSCLC = tested on: HOP-92 NSCLC
# NCI-H522 lung = tested on: NCI-H522 lung
# A549/ATCC NSCLC = tested on: A549/ATCC NSCLC
# 786-0 renal = tested on: 786-0 renal
# COLO 205 colon = tested on: COLO 205 colon
# DU-145 prostate = tested on: DU-145 prostate
# K-562 leukemia = tested on: K-562 leukemia
# MALME-3M melanoma = tested on: MALME-3M melanoma
# MDA-MB-231 breast = tested on: MDA-MB-231 breast
# RXF 393 renal = tested on: RXF 393 renal
# SF-268 CNS = tested on: SF-268 CNS
# SF-295 CNS = tested on: SF-295 CNS
# SF-539 CNS = tested on: SF-539 CNS
# UACC-257 melanoma = tested on: UACC-257 melanoma
# M14 melanoma = tested on: M14 melanoma
Compound,growth (NCI-H23 lung),growth (NCI-H226 lung),growth (NCI-H322M lung),growth (HOP-62 NSCLC),growth (NCI-H460 lung),growth (HOP-92 NSCLC),growth (NCI-H522 lung),growth (A549/ATCC NSCLC),growth (786-0 renal),growth (COLO 205 colon),growth (DU-145 prostate),growth (K-562 leukemia),growth (MALME-3M melanoma),growth (MDA-MB-231 breast),growth (RXF 393 renal),growth (SF-268 CNS),growth (SF-295 CNS),growth (SF-539 CNS),growth (UACC-257 melanoma),growth (M14 melanoma)
Cc1ccc2c(=O)cc(C(=O)Nc3sc4c(c3C(=O)NCc3cccnc3)CCCC4)oc2c1C,101%,107%,103%,104%,109%,97.3%,100%,98.4%,108%,110%,103%,96.4%,99.9%,96.9%,116%,93.2%,102%,98.1%,104%,104%
COC(=O)N1CC(Oc2ccccn2)C2CC1c1ccccc1O2 (stereo not given),94%,104%,119%,100%,100%,90.3%,97.6%,98.6%,104%,102%,115%,114%,104%,89.7%,95.1%,102%,104%,99.4%,88%,102%
C=CN(C(=O)N1CCN(c2cc3c(cc2F)c(=O)c(C(=O)O)cn3C2CC2)CC1)c1nc(-c2ccc(OC)cc2)cs1,12.7%,37.8%,15.3%,18.5%,10.8%,-14.1% (active),12.7%,16.6%,30.5%,29.5%,30.9%,21.9%,42.7%,22.1%,20%,29.6%,11.8%,25.8%,26.9%,32.1%
Cc1ccc(Cl)cc1NC(=O)c1sc2nc3c(cc2c1N)C(=O)CCC3,63%,88.3%,95.7%,60.9%,28.1%,56.9%,22.9%,53.9%,89.3%,39.7%,77.4%,33.6%,81.1%,80%,42.1%,74.9%,4.01% (active),47.7%,44.9%,62.9%
O=C(CCl)NNc1nccc(Nc2ccc(S(=O)(=O)Nc3ccncc3)cc2)n1,40.5%,70.8%,64.4%,83.2%,27.9%,37.3%,-42.9% (active),71.5%,24.1%,82.2%,32.1%,17.6%,32.2%,46.7%,48.2%,37.6%,67.7%,5.24% (active),52.1%,45.2%
CCSc1oc(C)nc1[P+](c1ccccc1)(c1ccccc1)c1ccccc1,20.6%,57.9%,77%,21.3%,16.8%,25.3%,24.8%,23.2%,56.6%,-7.48% (active),29.5%,19.8%,31.1%,49.1%,50.9%,25%,35.1%,59.1%,11.8%,33.1%
C=C1CC[C@@H]2C(C)(C)[C@@H](O)CC[C@@]2(C)[C@@H]1COc1ccc2ccc(=O)oc2c1,75.3%,66.1%,109%,103%,87.8%,86.8%,66.9%,58.7%,89.6%,92%,91.8%,53.3%,89%,89.4%,88.5%,78%,62.5%,86.1%,77.3%,80.4%
C=C(CNCCO)[C@@H]1CC[C@]2(CO)CC[C@]3(C)[C@H](CC[C@@H]4[C@@]5(C)CCC(N)C(C)(C)[C@@H]5CC[C@]43C)[C@@H]12 (stereo not given in full),83.7%,88%,80.2%,71.4%,-26.8% (active),54.5%,0.745% (active),36.2%,11%,-74.7% (active),53%,-43.3% (active),-75.1% (active),2.59% (active),50.4%,33.1%,46.5%,-6.75% (active),-81.5% (active),-70.2% (active)
O=S(=O)(Oc1ccc(Br)cc1)c1ccc(Cl)cc1,89.4%,100%,97.3%,105%,110%,102%,97.4%,101%,89.2%,108%,93.8%,108%,85.5%,117%,114%,99.2%,94.6%,110%,118%,94.3%
CCOC(=O)C(Cc1ccc(OC)cc1)C(=O)OCC,17.6%,65.9%,36.3%,52.8%,30.4%,-1.28% (active),25%,51.7%,39.3%,71.6%,-35.4% (active),15.2%,58.1%,47.5%,-11.3% (active),30.2%,30.4%,19.9%,25.3%,46.3%
COc1ccc(N2CCC(=S)NC2=S)cc1,99.2%,86.4%,105%,108%,107%,104%,87.4%,99.8%,103%,108%,108%,100%,101%,103%,119%,94.2%,101%,99.9%,102%,109%
Cc1nn(-c2ccccc2)c(N)c1N=C1NC(=O)/C(=C/c2ccc(Br)cc2)S1,75.8%,78.4%,83.5%,59.6%,93.1%,65.6%,85.4%,74.3%,94.6%,101%,96.4%,58.8%,93.8%,86%,151%,81.6%,87.2%,83.4%,111%,89.9%
O=C(c1c[nH]c2ccccc12)c1n[nH]c(=S)n1-c1cccc(Br)c1,87.2%,83.1%,77.7%,81.7%,75%,84.2%,80%,86.5%,103%,99%,103%,84.6%,95.4%,76.9%,104%,95.4%,102%,106%,97.4%,99.3%
CN1CCN(CCCOc2cccc3nc(Nc4ccc(F)c(F)c4)ccc23)CC1,36%,56.2%,-13.6% (active),5.44% (active),-26% (active),0.0965% (active),-58.6% (active),3.54% (active),-12.3% (active),-82.1% (active),7.31% (active),-41.5% (active),-64.8% (active),-69.9% (active),16.4%,26%,-65% (active),-53.5% (active),-76.7% (active),-78.5% (active)
CO[C@H]1CC(=O)n2c3ccccc3c3c4c(c5c6ccccc6n1c5c32)C(=O)NC4=O,63.3%,52.1%,63.5%,54.4%,29.1%,86.1%,58.9%,57%,97.4%,42%,42.3%,76.3%,50.2%,71.4%,62.4%,68.9%,11.3%,57%,73.5%,62.2%
CCCCCN(CCCCC)CC(O)c1cc(C)c2ccc3cc(C(C)C)ccc3c2c1 (stereo not given),-52.1% (active),78.9%,76.7%,20%,6.03% (active),-43.6% (active),-62.4% (active),3.86% (active),-80.5% (active),-14.9% (active),-77.1% (active),-16.2% (active),53.9%,-47.6% (active),-88.2% (active),-61.7% (active),103%,-78.3% (active),105%,20.3%
C=CCn1c(SCC(=O)Nc2ccc(/C(C)=N/O)cc2)nnc1-c1cc(-c2ccc(S(N)(=O)=O)cc2)nc2ccccc12,97.3%,84.1%,96.7%,84.3%,91%,72.3%,68.8%,110%,85.4%,94.2%,105%,38.8%,88.9%,74.1%,93.5%,67.1%,98.4%,64.2%,92.7%,93.5%
NS(=O)(=O)c1ccc(-c2cc(-c3nnc(SCC(=O)Nc4ccc(C(=O)/C=C/c5ccc(Cl)cc5)cc4)n3-c3ccccc3)c3ccccc3n2)cc1,102%,96.6%,89.3%,100%,97.7%,93.1%,89.9%,95%,73.4%,103%,95.7%,84.4%,101%,90.8%,93%,74.8%,101%,92.3%,104%,97.7%
C=C(C)[C@@H]1CC[C@]2(C)[C@H](CC=C3[C@@H]4CC(C)(C)CC[C@]4(CO)CC[C@]32C)[C@@]1(C)CCCN,68.7%,95.9%,54.6%,63.9%,-93.2% (active),42.5%,-40.1% (active),-71% (active),32.6%,-56.8% (active),44%,-47.7% (active),-45.7% (active),27%,31.6%,67.6%,90.6%,-61.5% (active),-85.2% (active),-65.5% (active)
C=C1C(=O)O[C@H]2[C@H]1CC/C(COC(=O)c1ccc(C(=O)O)s1)=C\CC[C@@]1(C)O[C@@H]21,57.4%,41.9%,68.2%,75%,30.6%,1.03% (active),-79.8% (active),80.3%,41.6%,-0.755% (active),18.6%,3.11% (active),3.09% (active),-3.52% (active),-56% (active),24.2%,81%,-25.7% (active),52.7%,23.1%
CCC1S/C(=N\N=C(\C)c2cc3cc(Cl)ccc3o2)N(c2ccccc2)C1=O (stereo not given),90.7%,113%,82.4%,100%,122%,71%,160%,132%,85.8%,118%,131%,92.2%,-3.03% (active),89.4%,131%,108%,103%,122%,154%,61.5%
CCN(CC)Cc1cc(Nc2ccnc3cc(Cl)ccc23)ccc1O,99.2%,105%,89.7%,89.4%,96.8%,88.5%,91.2%,107%,96.8%,81.5%,97.4%,87.1%,104%,72.3%,97.4%,77.8%,93.4%,85.6%,112%,91.2%
Fc1ccc2[nH]cc(-c3nc(-c4c[nH]c5ccncc45)cs3)c2c1,49.3%,68.6%,-5.67% (active),-73.6% (active),-71.5% (active),28.6%,-61.1% (active),-41.7% (active),-92.9% (active),-72.9% (active),-0.992% (active),-41.7% (active),-85.3% (active),-59.8% (active),-84.6% (active),-31.5% (active),-74.1% (active),-92.6% (active),-67.8% (active),-66.4% (active)
N#C/C(=C\c1cn(Cc2ccccc2)c2ccccc12)C(=O)Nc1ncc(Cc2ccccc2Cl)s1,-29.3% (active),-33.6% (active),36.1%,12.5%,-44.2% (active),-6.07% (active),30.3%,8.73% (active),6.01% (active),-2.97% (active),24.3%,26.2%,-7.28% (active),19.8%,40.8%,64.1%,8.89% (active),13.5%,-38.2% (active),38.9%
CSc1nn2c(-c3ccc4ccccc4c3)ccnc2c1C#N,33.1%,24.9%,56.2%,18.6%,-29.6% (active),33.8%,-23.4% (active),5.43% (active),22.2%,17%,43%,11.1%,10.1%,27.3%,19%,45.3%,8.45% (active),26.3%,63%,5.19% (active)
O=C(NNC(=O)c1ccc(NC(=O)c2ccccn2)cc1)Nc1ccc2ccccc2c1,96.5%,103%,103%,115%,110%,108%,105%,108%,111%,130%,110%,106%,123%,115%,116%,101%,103%,69%,120%,115%
COc1cccc(CNc2c3ccccc3nc3ccccc23)c1,37.3%,48.1%,44%,46.5%,10%,25.5%,61.7%,30.2%,37.3%,9.63% (active),53.3%,6.57% (active),44%,49.9%,13.8%,71.2%,36%,19.4%,55%,35.2%
CC1=CC(c2ccco2)=C2C(N)=NNC2N1 (stereo not given),97.6%,95.7%,92.6%,88.8%,100%,77.8%,95.2%,101%,97.6%,116%,110%,99.6%,92.5%,92.1%,119%,98.7%,98.2%,81.1%,102%,104%
N#Cc1c(-c2ccccc2)nc(SCc2nnc(-c3ccc(Cl)cc3)o2)[nH]c1=O,105%,97.2%,104%,63.7%,105%,78.8%,71.2%,78.2%,89.2%,89.3%,108%,84.1%,88.9%,103%,106%,100%,89.5%,104%,94.7%,92.1%
